PubChem BioAssay (NCI)
Compounds without any hit were thinned out: in the full panel of roughly 79,000, 15% have a hit. Calls of active or inactive are those of the source. No stated cut-off is given here; in the data, active means growth inhibition above about 70%; inactive means the rest. Where a SMILES comes first, the peptide text is derived from it. The star is where a group is joined. Cbz = O=C(OCc1ccccc1)*

How the values were obtained:
[1] = NCI Yeast Anticancer Drug Screen. Data for the rad50 strain (AID 155);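 further: 0% = growth of vehicle-only cultures of the same strain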; conditions: S. cerevisiae rad50 strain growth inhibition; at 50.0 µM; hits give high values
Method in brief: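 Genetically altered yeast (DNA repair pathway); compound treatment; growth inhibition vs vehicle ctrl.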

[2] = NCI Yeast Anticancer Drug Screen. Data for the mec2-1 strain (AID 157); conditions: S. cerevisiae mec2-1 strain, at 50.0 µM, hits give high values
Method in brief: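 Growth inhibition is read against vehicle-treated controls after compound exposure of the mec2-1 yeast strain, which is defective in DNA damage repair or cell cycle control.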

[3] = NCI Yeast Anticancer Drug Screen. Data for the sgs1 mgt1 strain (AID 161);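 further: 0% = growth of cultures given vehicle only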; conditions: S. cerevisiae sgs1 mgt1 strain, at 50.0 µM, hits give high values
Method in brief: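 Growth of a repair-deficient yeast mutant was monitored after compound treatment and expressed as inhibition relative to vehicle-treated cultures.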

[4] = NCI Yeast Anticancer Drug Screen. Data for the cln2 rad14 strain (AID 165);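 further: 0% = growth equal to vehicle treated cultures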; conditions: S. cerevisiae cln2 rad14 strain, at 50.0 µM, hits give high values
Method in brief: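 Growth inhibition, relative to vehicle-treated controls, is the read-out. The test organism is a yeast strain with defined genetic alterations, cln2 rad14.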

[5] = NCI Yeast Anticancer Drug Screen. Data for the bub3 strain (AID 167); conditions: S. cerevisiae bub3 mutant strain, at 50.0 µM, hits give high values
Method in brief: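 Yeast carrying a defined mutation is treated with each compound, and growth is compared with that of vehicle-exposed cells to give inhibition.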

[6] = NCI Yeast Anticancer Drug Screen. Data for the mlh1 rad18 strain (AID 175); conditions: S. cerevisiae mlh1 rad18 strain growth inhibition; at 50.0 µM; hits give high values
Method in brief: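 Cells of a genetically altered yeast strain, deficient in DNA damage repair, were treated with compound. Their growth was then compared with that of vehicle-treated cultures to give inhibition.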

Measured: growth inhibition

Nc1ccc2c(c1)C(=O)CCCC2
inactive: [1] 1.55% | [2] -8.95% | [3] -2.15% | [4] -10.1% | [5] 1.25% | [6] 14.1%

CCOC(=O)c1c(/C=N\Nc2ccccc2)nc2ccccc2c1-c1ccccc1
inactive: [1] 11.7% | [2] 0.6% | [3] -2.9% | [4] -6.5% | [5] -30.8% | [6] -7.4%

NCCCC(=O)NCCCC(=O)O
inactive: [1] 19.9% | [2] -5.75% | [3] -2.25% | [4] -15.9% | [5] -6.75% | [6] 2%

O=C(O)c1ccc2c(c1)S(=O)(=O)NC2=O
inactive: [1] 1.15% | [2] 10.2% | [3] 13% | [4] -26.1% | [5] 12.1% | [6] -8%

COC(=O)[C@@H](CO)NC(=O)OC(C)(C)C
inactive: [1] -27.6% | [2] -15% | [3] -24.1% | [4] 21.6% | [5] 9.4% | [6] -12.8%

COc1ccc2ccccc2c1Br
inactive: [1] -11.3% | [2] 8.25% | [3] -3.25% | [4] -24.1% | [5] -19.3% | [6] 8.65%

Brc1ccncc1
inactive: [1] -10.7% | [2] -47.5% | [3] -1.55% | [4] 3.35% | [5] -21.9% | [6] -13.6%

CCC1C(=O)OCc2c1cc1n(c2=O)C(CC)c2c-1nc1ccccc1c2Cl (stereo unspecified)
inactive: [1] 57.4% | [2] 14.6% | [3] 8.15% | [4] -28.3% | [5] -2.95% | [6] 4.55%

Cc1cc(-c2ccccc2)n(C(C(=O)c2ccccc2)c2ccccc2)n1 (stereo unspecified)
inactive: [1] 13.8% | [2] -10.4% | [3] -0.15% | [4] -5.6% | [5] -26.7% | [6] -15.2%

O=C(CN1C(=O)c2ccccc2C1=O)NC1(C(=O)O)CCCC1
inactive: [1] -3.25% | [2] -14% | [3] -27.9% | [4] -2.65% | [5] -30.8% | [6] -0.15%

COc1ccc(C(C)=O)cc1CCCO
inactive: [1] -1.55% | [2] 5.85% | [3] 0.4% | [4] 30.6% | [5] 13% | [6] 20.6%

ClSC(c1ccccc1)(c1ccccc1)c1ccccc1
inactive: [1] 20.2% | [2] 8.9% | [3] 57.6% | [4] 10.6% | [5] -30.9% | [6] 33.4%

O=c1cc(-c2ccccc2)[nH]c2ncccc12
inactive: [1] -37.5% | [2] -48.6% | [3] -37.1% | [4] -9.4% | [5] -19.8% | [6] -65.8%

COc1ccc(OC)c(/C=C/c2ccc(NC(=O)C(Cl)(Cl)Cl)cc2)c1
inactive: [1] -11.1% | [2] -3.8% | [3] -12.2% | [4] -36.3% | [5] -2.55% | [6] 10.2%

O=C1N=C(c2c[nH]c3ccccc23)C(=O)N1
inactive: [1] -1.8% | [2] 6.9% | [3] 15.9% | [4] 12.6% | [5] -1.45% | [6] 8.8%

COC(=O)CCC(=O)Nc1ccccc1C(F)(F)F
inactive: [1] -8.55% | [2] 5.3% | [3] 7.65% | [4] 3.2% | [5] 8.45% | [6] 1%

O=C1NC(N2CCCCC2)=N/C1=C\c1ccc(Cl)cc1
inactive: [1] -7.5% | [2] -7% | [3] 2.4% | [4] 7.55% | [5] -12.3% | [6] -38.5%

CC(=O)OC12c3ccccc3C(c3ccccc31)C1C(=O)N(c3ccccc3O)C(=O)C12 (stereo unspecified)
inactive: [1] -15.8% | [2] -17.4% | [3] -4.15% | [4] 6.2% | [5] -5.4% | [6] 7.7%

Clc1ccc(Cl)c(-c2csc(-c3cccnc3)n2)c1
inactive: [1] 4.95% | [2] -11.6% | [3] 12.5% | [4] -34.5% | [5] 7.6% | [6] 17.9%

CN(C=O)c1c(F)cc(C(=O)O)cc1F
inactive: [1] 3.05% | [2] 4.1% | [3] -3.3% | [4] 4.1% | [5] -6.65% | [6] 8.15%

O=C1NC(Cc2ccc(O)cc2)C(=O)N2CCCC12 (stereo unspecified)
inactive: [1] 1.25% | [2] -3% | [3] -34.6% | [4] 0.4% | [5] -18.2% | [6] -14.2%

CCCCCCCCCCCCCCCCOc1ccc(OC)cc1C(=O)NNC(=S)SC
inactive: [1] 14.7% | [2] -0.1% | [3] 24.6% | [4] 8.55% | [5] 34% | [6] 21.2%

CC(C)CCC1(C2CCOCC2)NC(=O)NC1=O (stereo unspecified)
inactive: [1] -9.85% | [2] -6.6% | [3] -4.85% | [4] -26.6% | [5] -7.55% | [6] 0.95%

Nc1n[n+](-c2ccc(Cl)cc2)no1
inactive: [1] 67%
active: [2] 87.8% | [3] 87.4% | [4] 81.7% | [5] 82.8% | [6] 91.7%

CCCCNC(C(=O)c1ccc(N(C)C)cc1)c1ccccc1 (stereo unspecified)
inactive: [1] 3.7% | [2] -10.6% | [3] -3.1% | [4] -8.15% | [5] 2.95% | [6] -13.9%

COC(=O)c1nc2n[nH]c(N)c2c2c1CCCCCCCCCC2
inactive: [1] 7.35% | [2] 15.6% | [3] -5.65% | [4] -13.6% | [5] 1.4% | [6] 12.1%

Nc1ncc(Cl)cn1
inactive: [1] 19.6% | [2] -21.4% | [3] 8% | [4] -25.2% | [5] -22.3% | [6] -23.6%

NC(=Nc1ccc([N+](=O)[O-])cc1)c1ccccc1
inactive: [1] 6.95% | [2] 1.6% | [3] -4.05% | [4] -11.9% | [5] 8.3% | [6] 9.65%

C[CH2][Sn]([CH2]C)([O]P(=O)(C[Si](C)(C)C)c1ccccc1)[O]P(=O)(C[Si](C)(C)C)c1ccccc1 (stereo unspecified)
inactive: [1] 0% | [2] 8.7% | [3] 4.2% | [4] 24% | [5] 53.2% | [6] 17.2%

O=c1ccn(C2OC(CO)C(O)C2Cl)c(=O)[nH]1 (stereo unspecified)
inactive: [1] -6.7% | [2] -42.1% | [3] -11.4% | [4] 10.2% | [5] 4.9% | [6] -14.4%

COC1(OC)CCCc2c1no[n+]2[O-]
inactive: [1] -43.4% | [2] -11.3% | [3] -50.2% | [4] -16.7% | [5] 16.5% | [6] -21.2%

CC(NC(=O)C(C)(C)C)c1ccc(-c2ccccc2)cc1 (stereo unspecified)
inactive: [1] 11.8% | [2] 29.6% | [3] 9.2% | [4] 12.6% | [5] 2% | [6] 10.8%

COC(=O)c1ccccc1NC(=NC1CCCCCC1)NS(=O)(=O)c1ccc(C)cc1
inactive: [1] 30.4% | [2] 11.2% | [3] -13.8% | [4] -8.15% | [5] 0.3% | [6] -31.3%

CCOC(=O)c1cnc(=O)n(Cc2ccccc2)c1N
inactive: [1] -1.25% | [2] 0.65% | [3] 10.9% | [4] 0.45% | [5] 0.35% | [6] -8.15%

CC(=O)Nc1ccc(/C=N/NC(N)=S)cc1
inactive: [1] 7.4% | [2] -7.35% | [3] 17% | [4] 12.4% | [5] 3.05% | [6] 13%

C=CCOC(=O)COC(=O)C(C)(C)OC(C)=O
inactive: [1] -3.35% | [2] 10.3% | [3] -1.7% | [4] 10.9% | [5] 12.6% | [6] -5.9%

COC(=O)C(NC(=O)C(C)NC(=O)C1CCCN1C(=O)CNC(=O)C(CO)NC(=O)C(NC(=O)OCc1ccccc1)C(C)O)C(C)O (stereo unspecified) (Cbz-TSGPAT-OMe; configuration not given here)
inactive: [1] 3.3% | [2] -5.9% | [3] -4.7% | [4] -10.2% | [5] -7.8% | [6] 10.6%

O=C1c2ccccc2C(=O)N1CCOCCOCCOCCN1C(=O)c2ccccc2C1=O
inactive: [1] 9.4% | [2] -5.95% | [3] -0.75% | [4] -12.3% | [5] -2.75% | [6] -36%

CCCCc1ccccn1
inactive: [1] -9.1% | [2] 4.15% | [3] 14.1% | [4] -42.5% | [5] 7.4% | [6] 16.9%

COC(=O)C1=C(C)NC(C)=C(C(=O)OC)C1c1ccc(NC(C)=O)cc1
inactive: [1] 4.7% | [2] -3.7% | [3] 13.3% | [4] -6.25% | [5] 5.25% | [6] 10.9%

Nc1ccc(N)c(N)c1
inactive: [1] 26.3% | [2] 53.1% | [3] 31.4% | [4] -31.2% | [5] -4.9% | [6] 6.8%
